# Measurements: PubChem BioAssay (NCATS)
# Inconclusive results are not listed. Calls of active or inactive are those of the source.
# Molecular target: T1, Tyrosine-protein phosphatase non-receptor type substrate 1 (Homo sapiens) + Leukocyte surface antigen CD47 (Homo sapiens) (UniProt P78324+Q08722)
# Assay: CD47-SIRPalpha protein protein interaction - LANCE assay qHTS validation (AID 1347057; active = well fitted curve in the direction sought with a large enough effect in the signal ratio, with a control signal flat, not every such curve was filed as active; the % refers to the signal ratio)
# Conditions: Recombinant CD47-His / biotin-SIRPalpha, TR-FRET ratio; series mostly up to 38.3 µM
# Outline: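 Inhibition of soluble CD47/SIRPalpha ectodomain association by titrated compounds, measured as 665/615 nm time-resolved FRET ratio after sequential 30 min room-temperature incubations.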
# T1 sequence (P78324 whole entry, looked up): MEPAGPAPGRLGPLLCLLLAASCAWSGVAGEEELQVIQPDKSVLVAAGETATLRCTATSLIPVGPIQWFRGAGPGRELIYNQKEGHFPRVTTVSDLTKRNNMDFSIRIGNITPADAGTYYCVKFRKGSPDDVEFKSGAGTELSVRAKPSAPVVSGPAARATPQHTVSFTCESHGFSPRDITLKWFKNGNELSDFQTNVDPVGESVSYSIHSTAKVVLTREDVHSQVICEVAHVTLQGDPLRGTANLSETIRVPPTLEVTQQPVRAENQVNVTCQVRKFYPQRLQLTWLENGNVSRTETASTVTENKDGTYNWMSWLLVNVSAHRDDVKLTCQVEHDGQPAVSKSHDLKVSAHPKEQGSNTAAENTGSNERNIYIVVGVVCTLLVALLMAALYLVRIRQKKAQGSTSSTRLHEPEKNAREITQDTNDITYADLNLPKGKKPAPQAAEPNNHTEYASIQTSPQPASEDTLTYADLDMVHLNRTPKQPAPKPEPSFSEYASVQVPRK
# T1 sequence (Q08722 whole entry, looked up): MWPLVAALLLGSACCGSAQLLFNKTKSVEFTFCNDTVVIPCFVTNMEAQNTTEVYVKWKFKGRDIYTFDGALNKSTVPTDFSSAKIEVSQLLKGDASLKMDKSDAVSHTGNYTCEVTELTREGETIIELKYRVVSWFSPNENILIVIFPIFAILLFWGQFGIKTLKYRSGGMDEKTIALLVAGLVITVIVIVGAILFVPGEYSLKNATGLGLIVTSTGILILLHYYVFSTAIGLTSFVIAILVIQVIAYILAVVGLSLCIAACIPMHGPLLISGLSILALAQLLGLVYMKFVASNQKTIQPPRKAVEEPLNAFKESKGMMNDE
row,Structure (SMILES),outcome
1,O=C1CCC(N2C(=O)c3ccccc3C2=O)C(=O)N1 (stereo unspecified),inactive
2,CCOC(=O)C1=C[C@]2(CC)CCCN3CCc4c(n1c1ccccc41)[C@@H]32,inactive
3,Cn1cnc([N+](=O)[O-])c1Sc1ncnc2nc[nH]c12,inactive
4,CCOC(=O)N1CCC(=C2c3ccc(Cl)cc3CCc3cccnc32)CC1,inactive
5,Oc1ccc(C2CNCCc3c2cc(O)c(O)c3Cl)cc1 (stereo unspecified),inactive
6,Nc1ccc(S(=O)(=O)Nc2ccnn2-c2ccccc2)cc1,inactive
7,CCCCNc1cc(C(=O)O)cc(S(N)(=O)=O)c1Oc1ccccc1,inactive
8,O=c1[nH]cnc2[nH]ncc12,inactive
9,CC(C)(C)NCC(O)c1ccc(O)c(CO)c1 (stereo unspecified),inactive
10,O=c1n(CCCN2CCN(c3cccc(Cl)c3)CC2)nc2ccccn12,inactive
11,O=C(O)COCCN1CCN(C(c2ccccc2)c2ccc(Cl)cc2)CC1 (stereo unspecified),inactive
12,CCn1cc(C(=O)O)c(=O)c2cc(F)c(N3CCNC(C)C3)c(F)c21 (stereo unspecified),inactive
13,CC(C)NCC(O)COc1ccc(COCCOC(C)C)cc1 (stereo unspecified),inactive
14,CCCC(CCC)C(=O)O,inactive
15,Nc1nc2c(ncn2COCCO)c(=O)[nH]1,inactive
16,Cc1cnc(NC(=O)C2=C(O)c3ccccc3S(=O)(=O)N2C)s1,inactive
17,O=NN(CCCl)C(=O)NCCCl,inactive
18,Cc1[nH]c(=O)c(C#N)cc1-c1ccncc1,inactive
19,NCCc1ccc(O)c(O)c1,inactive
20,CC(C[N+](C)(C)C)OC(N)=O (stereo unspecified),inactive
21,CC(=O)Oc1ccccc1C(=O)O,inactive
22,c1ccc([C@H]2CN3CCSC3=N2)cc1,inactive
23,NC[C@H](O)c1ccc(O)c(O)c1,inactive
24,NS(=O)(=O)c1cc2c(cc1Cl)NC=NS2(=O)=O,inactive
25,NCCCC(N)(C(=O)O)C(F)F (stereo unspecified),inactive
26,N[C@@H]1CONC1=O,inactive
27,NNCCc1ccccc1,inactive
28,O=C1CCc2cc(OCCCCc3nnnn3C3CCCCC3)ccc2N1,inactive

# Molecular target: T1, Tyrosine-protein phosphatase non-receptor type substrate 1 (Homo sapiens) + Leukocyte surface antigen CD47 (Homo sapiens)
# Assay: CD47-SIRPalpha protein protein interaction - HTRF assay qHTS validation (AID 1347058; active = well fitted curve in the direction sought with a large enough effect in the signal ratio, not every such curve was filed as active; the % refers to the signal ratio)
# Conditions: TR-FRET HTRF CD47-His / biotin-SIRPalpha binding, ratio 665/615; series mostly up to 38.3 µM
# Outline: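 Soluble extracellular domains (6His-CD47, Avi-tag-biotinylated SIRPalpha) in PBS pH 7.4 with 0.05% IGEPAL CA-630. Compounds were preincubated 30 min at RT with CD47 and anti-His-Eu, then SIRPalpha and SAV-XL665 were added. TR-FRET 665/615 ratio.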
row,Structure (SMILES),outcome
1,O=C1CCC(N2C(=O)c3ccccc3C2=O)C(=O)N1 (stereo unspecified),inactive
2,CCOC(=O)C1=C[C@]2(CC)CCCN3CCc4c(n1c1ccccc41)[C@@H]32,inactive
3,CCOC(=O)N1CCC(=C2c3ccc(Cl)cc3CCc3cccnc32)CC1,inactive
4,Oc1ccc(C2CNCCc3c2cc(O)c(O)c3Cl)cc1 (stereo unspecified),inactive
5,Nc1ccc(S(=O)(=O)Nc2ccnn2-c2ccccc2)cc1,inactive
6,O=c1[nH]cnc2[nH]ncc12,inactive
7,CC(C)(C)NCC(O)c1ccc(O)c(CO)c1 (stereo unspecified),inactive
8,O=c1n(CCCN2CCN(c3cccc(Cl)c3)CC2)nc2ccccn12,inactive
9,O=C(O)COCCN1CCN(C(c2ccccc2)c2ccc(Cl)cc2)CC1 (stereo unspecified),inactive
10,CCn1cc(C(=O)O)c(=O)c2cc(F)c(N3CCNC(C)C3)c(F)c21 (stereo unspecified),inactive
11,CC(C)NCC(O)COc1ccc(COCCOC(C)C)cc1 (stereo unspecified),inactive
12,CCCC(CCC)C(=O)O,inactive
13,Nc1nc2c(ncn2COCCO)c(=O)[nH]1,inactive
14,Cc1cnc(NC(=O)C2=C(O)c3ccccc3S(=O)(=O)N2C)s1,inactive
15,O=NN(CCCl)C(=O)NCCCl,inactive
16,NCCc1ccc(O)c(O)c1,inactive
17,CC(C[N+](C)(C)C)OC(N)=O (stereo unspecified),inactive
18,CC(=O)Oc1ccccc1C(=O)O,inactive
19,c1ccc([C@H]2CN3CCSC3=N2)cc1,inactive
20,NS(=O)(=O)c1cc2c(cc1Cl)NC=NS2(=O)=O,inactive
21,NCCCC(N)(C(=O)O)C(F)F (stereo unspecified),inactive
22,N[C@@H]1CONC1=O,inactive
23,O=C1CCc2cc(OCCCCc3nnnn3C3CCCCC3)ccc2N1,inactive
